Sampled rows, rich in hits. Any-hit rate of the full collection: about 7.3%.
VP16 counter – VP16 counterscreen qHTS for inhibitors of ROR gamma transcriptional activity; Drosophila S2 Gal4-VP16 UAS-luciferase, luminescence, 20 h; hit rate 3.5% among 310,000; Potency, µM (top dose mostly 53.6 µM), for inactives: at the highest dose activity, negative = inhibition, most hits filed as inhibitors;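 further: Gal4-VP16 expression switched on by copper sulfate through the metallothionein promoter; nearly all actives have a fitted effect of over 50% in size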
Tau fluor cs – Counterscreen qHTS for Inhibitors of Tau Fibril Formation, Fluorescence Polarization; Potency, µM (doses to about 57.7 µM), for the others: at the top dose activity change, negative = decrease; hit rate 0.93% among 280,000; tau K18 P301L Alexa594 fluorescence, heparin fibrillization; further: nearly all actives have a fitted effect of over 55% in size
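Human tau K18 P301L (15 uM unlabeled, 0.24 uM Alexa 594-labeled) in 100 mM sodium acetate pH 7 with 20 uM heparin, 6 hr at 37 C. ThT 30 uM added, 1 hr ambient; Alexa 594 FP and total fluorescence read at 555/632 nm.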
RORgamma inh – qHTS for inhibitors of ROR gamma transcriptional activity. Nuclear receptor ROR-gamma (Mus musculus), P51450. Drosophila S2 Gal4-RORgamma UAS-luciferase reporter, 20 h. Potency, µM (highest dose often 53.6 µM), inactives show top-dose activity change, negative = inhibition, actives largely listed as inhibitors. hit rate 5.4% among 310,000. AID 2551, 2010; further: nearly all actives have a fitted effect of over 60% in size
Target sequence (P51450 whole entry, looked up, the tested form may be a part): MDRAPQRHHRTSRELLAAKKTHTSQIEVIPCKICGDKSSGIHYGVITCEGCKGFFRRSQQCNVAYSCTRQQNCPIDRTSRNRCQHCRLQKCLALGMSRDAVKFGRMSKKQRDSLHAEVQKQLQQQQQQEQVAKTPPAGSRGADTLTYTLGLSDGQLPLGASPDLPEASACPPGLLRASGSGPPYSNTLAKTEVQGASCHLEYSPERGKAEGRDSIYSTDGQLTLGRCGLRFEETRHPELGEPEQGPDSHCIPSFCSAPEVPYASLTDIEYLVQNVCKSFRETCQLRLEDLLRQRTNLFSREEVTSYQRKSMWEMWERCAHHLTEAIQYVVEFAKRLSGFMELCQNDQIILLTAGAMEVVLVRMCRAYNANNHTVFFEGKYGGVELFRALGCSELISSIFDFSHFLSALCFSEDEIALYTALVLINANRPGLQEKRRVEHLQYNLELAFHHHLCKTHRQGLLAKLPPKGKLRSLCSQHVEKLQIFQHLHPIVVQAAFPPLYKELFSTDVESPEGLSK
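Stably transfected Drosophila Schneider cells are the test system, with ROR gamma fused to Gal4 and luciferase under UAS control; luminescence is read after 20 hr of 700 uM copper sulfate induction at ambient temperature.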
Tau ThT inhib – qHTS for Inhibitors of Tau Fibril Formation, Thioflavin T Binding; hit rate 2.1% among 270,000; Potency, µM (titrated, usually from 57.4 µM), for the others: at the top dose activity, negative = inhibition, actives largely listed as inhibitors; recombinant tau K18 P301L (four-repeat tau fragment), heparin-induced fibrillization, ThT fluorescence; AID 1460, 2008; further: nearly all actives have a fitted effect of over 55% in size
Target sequence (P10636 561-689 P618L limits assumed): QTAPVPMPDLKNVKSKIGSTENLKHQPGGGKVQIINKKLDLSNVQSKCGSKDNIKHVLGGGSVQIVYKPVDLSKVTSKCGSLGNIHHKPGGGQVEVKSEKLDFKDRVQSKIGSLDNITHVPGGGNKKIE
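Tau K18 P301L fragment (15 uM unlabeled plus 0.24 uM Alexa 594-labeled) in 100 mM sodium acetate pH 7 with compound, fibrillization induced by 20 uM heparin for 6 hr at 37 C. Thioflavin T (30 uM) added, fluorescence read after 1 hr (ex 450, em 510 nm).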
Tau FP inhib – qHTS for Inhibitors of Tau Fibril Formation, Fluorescence Polarization | hit rate 0.39% among 280,000 | AID 1468, 2008 | K18 P301L tau heparin fibrillization, Alexa594 FP, 6 h | Microtubule-associated protein tau (Homo sapiens), P10636 | Potency, µM (highest dose often 57.7 µM), for inactives: at the top dose activity, negative = inhibition, most hits filed as inhibitors; further: nearly all actives have a fitted effect of over 55% in size
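FP of Alexa 594-tau after heparin (20 uM) induction. Substrate: human K18 P301L, 15 uM unlabeled, 0.24 uM labeled. Buffer 100 mM sodium acetate pH 7. 6 hr, 37 C.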
Active calls of the source: *; u = inconclusive; x = no result shown; [ ] = another dose, or the depositor's remark. The call rests on the fitted dose curve; in most records, active means well fitted curve in the direction sought with a large enough effect; inconclusive means small, poorly fitted or top-dose-only effect, or another doubt; inactive means no such curve, though single readings can be large; an effect the other way counts as inactive or inconclusive. On the % scale 0 is the no-effect control and ±100 the full control effect; potency means the concentration at half of the fitted maximal effect.

SMILES	VP16 counter	Tau fluor cs	RORgamma inh	Tau ThT inhib	Tau FP inhib
CCN(CC)C(=O)Cn1c(=O)n(CC2CCC(C(=O)NC)CC2)c(=O)c2sccc21 (centres undefined)	x	-3.0%	x	-2.0%	-3.1%
CC1CCc2c(nc3nc[nH]n3c2=O)C1 (centres undefined)	4.3%	-2.7%	-17.3%	0.7%	2.5%
CCCC(=O)Nc1nnc(-c2ccc3c(c2)OCCO3)o1	-12.5%	-6.8%	u	-4.0%	-15.1%
COc1ccccc1CNC(=O)c1c[nH]c2ccc(S(=O)(=O)Nc3cc(C)cc(C)c3)cc2c1=O	x	u	x	4.1%	8.91µM*
CCCc1cc(=O)n2[nH]c(NC(=O)c3ccccc3Cl)nc2n1	x	4.2%	x	3.5%	5.1%
NNC(=O)c1cc(-c2cccs2)nc2ccccc12	-26.8%	-15.6%	20µM*	3.8%	-2.0%
O=C(O)c1cccc(NC(=S)N/N=C/c2cccc(O)c2)c1	-4.5%	-1.3%	0.3%	u	5.3%
COCCNc1nc(N)c([N+](=O)[O-])c(NCc2ccccc2)n1	-0.9%	x	21.1%	x	x
O=C1C=C[C@@H](O)[C@H]2[C@@H]3C(=O)N(C4CCCCC4)C(=O)[C@@H]3CC[C@H]12	3.4%[10 µM]	-5.3%[11.6 µM]	-36.7%[10 µM]	-8.3%[11.5 µM]	-6.3%[11.6 µM]
COc1cccc(/C=N/NC(=O)CNC(=O)/C=C\c2ccccc2)c1O	3.16µM*	x	2.51µM*	x	x
Cc1oc2c(c1C(=O)c1ccc(Cl)cc1)C(=O)C(=O)c1ccccc1-2	6.31µM*	-28.4%	5.62µM*	2.24µM*	u
CCOc1ccccc1N1CCN(C(=O)c2c(Cl)cnn2C)CC1	0.7%	x	-21.6%	x	x
CCN(CC)S(=O)(=O)c1ccc(C(=O)NC(=S)N(CCO)Cc2ccccc2)cc1	3.16µM*	x	1.12µM*	x	x
COc1ccc2c(c1)OC(=O)CC2c1ccccc1C (centres undefined)	-2.3%[96.6 µM]	u	-11.4%[96.6 µM]	u	7.5%[81.3 µM]
Cc1nc(NC(=O)CSC2=NCCS2)sc1C(=O)N(C)C	4.2%	x	-1.1%	x	x
COc1ccccc1NC(=O)C1=C(C)Nc2nnnn2C1c1cc(Br)c(O)c(OC)c1 (centres undefined)	x	-17.1%	x	-14.6%	0.3%
CCOC(=O)c1ccc(NC(=O)c2c(NCc3cccc(OC)c3OC)sc3c2CCC3)cc1	x	u	x	u	-0.3%
CCNC(=S)N1N=C2c3ccccc3CCC2C1c1ccc(F)cc1 (centres undefined)	u	-27.8%	8.91µM*	u	-13.5%
COc1ccc(OC)c(CNC(=O)Cn2nc(C)c3nn(-c4ccc(Cl)cc4)c(C)c3c2=O)c1	x	-9.3%	x	u	12.3%
CCOc1ccc(/C=N/Nc2ccc(Cl)nn2)c(O)c1	2µM*	x	1.58µM*	x	x
O=C(N/N=C/c1ccc(-c2cccc([N+](=O)[O-])c2)o1)c1ccccc1O	2.24µM*	u	3.16µM*	8.91µM*	7.1%
CC(C)CCC1=NN(C(=O)c2ccco2)C(O)(C(F)(F)F)C1 (centres undefined)	0.1%	-4.5%	23.1%	-0.3%	9.0%
COc1cccc(Cn2c(SCC(=O)N3CCN(c4ccc(F)cc4)CC3)nc3ccccc32)c1	x	-4.2%	x	-12.7%	-0.3%
Cc1nn(CCc2n[nH]c(=S)n2-c2ccc(F)c(Cl)c2)c(C)c1[N+](=O)[O-]	u	-7.1%	7.08µM*	-10.8%	0.4%
COc1ccccc1C1C2=C(N=C3SCC(=O)N31)c1ccccc1CC2 (centres undefined)	-8.9%	-13.4%	11.2µM*	u	-8.8%
SMILES	VP16 counter	Tau fluor cs	RORgamma inh	Tau ThT inhib	Tau FP inhib
S=c1[nH]cnc2scc(-c3ccc(Br)cc3)c12	0.631µM*	-11.0%	0.501µM*	-6.1%	-3.9%
CCOC(=O)c1cnc2c(N=Nc3cccc(Cl)c3)c(N)nn2c1N	-0.9%	-12.6%	-0.4%	2.51µM*	-2.6%
O=C(Oc1ccnc2cc(Cl)ccc12)N1CCCCCC1	12.6µM*	-15.7%	3.5%	u	-6.4%
CCCn1c2ccc(C)cc2c2n[nH]c(=S)nc21	3.55µM*	x	1.78µM*	x	x
COC(CNC(=O)c1ccc2c(=O)n(Cc3ccc(Cl)cc3)c(=S)[nH]c2c1)OC	-29.4%	x	u	x	x
CC(C)(C)C(=O)OCC(=O)C1CCC2C3CCC4=CC(=O)CCC4(C)C3CCC12C (centres undefined)	7.9%	-8.1%	-24.2%	-8.3%	-9.1%
COc1ccc(-c2nc(CSCC(=O)NCCCN3CCCC3=O)c(C)o2)cc1	11.2µM*	x	-24.1%	x	x
Cc1ccc2c(c1)Cc1nc3ccccc3nc1-2	14.1µM*	-21.3%	10µM*	u	4.3%
[O-]/C(=C(\C(=S)Nc1ccc(Cl)cc1)[n+]1ccccc1)c1ccc(OC(F)F)cc1	-2.0%	-11.9%	5.01µM*	u	3.5%
CCc1[nH]c(=O)[nH]c1C(C)S(=O)(=O)c1ccc(C)cc1 (centres undefined)	u	-18.6%	14.1µM*	u	u
Oc1ccc(/C=N/N2CCN(C3c4ccccc4-c4ccccc43)CC2)cc1O	-19.2%	12.6µM*[quencher]	16.3%	u	u
CC1S/C(=N/N=C/c2cccs2)NC1=O (centres undefined)	7.08µM*	-5.8%	2.24µM*	-10.3%	-4.1%
O=C(COc1ccccc1)NNC(=S)NC(=O)c1ccccc1	11.2µM*	-6.4%	6.31µM*	-16.2%	-6.4%
COc1ccc(NC(=S)NCc2cccs2)cc1OC	-11.0%	-10.2%	12.6µM*	-5.3%	4.3%
Cc1ccc(C(C)C)n1C(=O)OC(C)(C)C	5.4%[10 µM]	-9.1%[11.6 µM]	-20.4%[10 µM]	-12.4%[11.5 µM]	1.5%[11.6 µM]
COc1ccc(CC(=O)NN2C(=O)c3ccccc3C2=O)cc1	-1.3%	1.8%	-12.1%	-1.7%	3.3%
CCN(CC)c1ccc(-c2sc(Nc3ccccc3)n[n+]2-c2ccc(F)cc2)cc1	17.4%	x	10µM*	x	x
COc1ccc(OC)c(C2=NS(=O)(=O)N(C)C(C(=O)Nc3ccc(F)cc3F)=C2)c1	-26.7%	-1.4%	u	1.0%	-12.5%
O=C1C(Cc2c[nH]c3ccccc23)NC(=S)N1C1CCCCC1 (centres undefined)	u	u	20µM*	-10.2%	17.4%
CCN=C1NN=C(c2c[nH]c3ccccc23)CS1	-26.0%	-16.8%	u	u	9.9%
c1ccc(-c2c[nH]c3[n+]2CCCCC3)cc1	u	-8.4%	22.4µM*	-7.4%	0.4%

Screening data from PubChem.
